Rango-impB inh: inhibitors of Rango-importin beta complex formation. actives 0.031% (n = 340,000). Potency, µM (series often up to 92.2 µM), for inactives: at the top dose inhibition of complex formation. AID 540263. Rango CFP/YFP FRET sensor + importin beta, 45 min. Q14974; calls by dose curve;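 also: 0% = DMSO wells and 100% = buffer wells lacking importin beta; nearly all actives have a fitted effect of over 15% in size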
Target sequence (Q14974 whole entry, looked up): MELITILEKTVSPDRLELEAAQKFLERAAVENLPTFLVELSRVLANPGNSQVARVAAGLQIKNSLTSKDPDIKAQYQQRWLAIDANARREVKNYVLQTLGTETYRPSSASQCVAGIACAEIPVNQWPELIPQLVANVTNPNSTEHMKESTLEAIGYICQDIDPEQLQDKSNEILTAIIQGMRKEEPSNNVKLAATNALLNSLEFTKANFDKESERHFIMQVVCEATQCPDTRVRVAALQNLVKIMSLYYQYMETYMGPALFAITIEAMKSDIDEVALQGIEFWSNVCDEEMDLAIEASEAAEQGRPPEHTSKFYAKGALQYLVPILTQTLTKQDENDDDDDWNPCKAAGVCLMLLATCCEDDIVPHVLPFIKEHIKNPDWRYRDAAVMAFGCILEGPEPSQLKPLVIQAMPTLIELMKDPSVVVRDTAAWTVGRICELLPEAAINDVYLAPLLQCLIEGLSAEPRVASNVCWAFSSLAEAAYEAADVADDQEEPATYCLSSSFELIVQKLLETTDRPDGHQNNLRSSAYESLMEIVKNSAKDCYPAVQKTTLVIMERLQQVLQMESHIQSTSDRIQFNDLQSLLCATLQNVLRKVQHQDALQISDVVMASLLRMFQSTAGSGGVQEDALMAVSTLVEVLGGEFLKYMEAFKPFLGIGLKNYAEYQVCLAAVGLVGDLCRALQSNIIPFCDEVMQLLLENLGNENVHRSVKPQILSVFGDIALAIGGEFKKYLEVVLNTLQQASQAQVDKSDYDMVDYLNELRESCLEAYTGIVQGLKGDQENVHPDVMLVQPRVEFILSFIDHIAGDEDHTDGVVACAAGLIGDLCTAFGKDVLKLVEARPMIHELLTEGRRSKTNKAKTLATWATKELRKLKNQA
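FRET biosensor Rango (snurportin 1 IBB between N-terminal EYFP and C-terminal Cerulean), 50 nM in PBS/1 mM DTT/0.02% Tween-20/0.1% BSA, preincubated 5 min RT with compound; 0.125 microM importin beta added, 45 min RT, CFP/YFP FRET ratio read.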
Nrf2 activator: Nrf2 pathway activation. AREc32 ARE-luciferase reporter (MCF7-derived line), luminescence, 24 h. Potency, µM (doses to about 46.1 µM), for the others: top-dose activation, actives largely listed as activators. actives 0.31% (n = 410,000). AID 624171; also: % of control where 0% means no effect; nearly all actives have a fitted effect of over 65% in size
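AREc32_Fluc, 1000 cells/well, OPTI-MEM + 5% FBS, o/n 37 deg C 5% CO2; 23 nL cpd by pin tool, 24 hr; Steady-Glo 30 min RT, luminescence.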
Rango release inh: prevents RanGTP from dissociating the Rango-importin beta complex | O95149+P62826 | Biochemical FRET Rango-importin beta, RanGTP-induced dissociation | Potency, µM (series often up to 46.1 µM), without a hit: top-dose activity change, negative = inhibition | actives 0.071% (n = 340,000) | AID 540253; calls by dose curve; also: % of control where 0% means no effect; nearly all actives have a fitted effect of over 45% in size
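Compounds preincubate 5 min with complex of recombinant Rango and importin beta in PBS with 1 mM DTT. Ran (0.6 uM) loaded with 2 mM GTP plus 0.2 uM RCC1 starts dissociation; FRET is recorded 45 min later.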
Nrf2 inh: Nrf2 pathway inhibition; Potency, µM (titrated, usually from 46 µM), inactives show at the top dose activity change, negative = inhibition, actives largely listed as inhibitors; actives 2.1% (n = 360,000); A549 ARE-Fluc reporter, luciferase luminescence, 18-24 h; also: % is scaled to controls: 0 for no effect and ±100 for the full control effect; nearly all actives have a fitted effect of over 60% in size
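A549 ARE_Fluc cells (5000/well, 5% FBS OPTI-MEM) pre-incubated 2 h, then treated with compounds 18-24 h at 37C/5% CO2 in concentration-response. CellTiter-Fluor viability read first; BugLite luciferase luminescence after 15 min at room temperature gives Nrf2 activity.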
A549 viability: counter-screen for Nrf2 inhibitors: cytotoxicity in A549 cells; A549 ARE-Fluc cells, CellTiter-Fluor viability, 18-24 h; Potency, µM (series often up to 46 µM), without a hit: top-dose activity change, negative = cytotoxicity, most hits filed as inhibitors; actives 0.16% (n = 390,000); also: % is scaled to controls: 0 for no effect and ±100 for the full control effect
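Cytotoxicity counterscreen: CellTiter-Fluor fluorescence was measured in A549 ARE_Fluc cells after 18-24 h of compound exposure in a concentration series. The subsequent BugLite luminescent read reports ARE-luciferase activity.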
The depositor's hits bear a star; ? = inconclusive; / = not tested or not shown; [ ] = remark or other dose. The list is not random: actives were taken first. Their share in the collection is about 2.3%. Unless noted, calls follow the shape of the dose curve; as a rule, active = well fitted curve in the direction sought with a large enough effect; inconclusive = small, poorly fitted or top-dose-only effect, or another doubt; inactive = no such curve, though single readings can be large; an effect the other way counts as inactive or inconclusive. Potency is read from the fitted curve at half-maximal effect.

SMILES	Rango-impB inh	Nrf2 activator	Rango release inh	Nrf2 inh	A549 viability
C/C(=N\NC(=O)C(c1ccccc1)c1ccccc1)c1ccccn1	-2.4%	18.6%	1.1%	11.6µM*	?
N#CN1CCC(NC(=O)c2cccc(F)c2)CC1	/	/	/	3.9%	-2.0%
Cc1ccc(CNc2ncnc3ccc(-c4ccc5c(c4)OCO5)cc23)s1	/	/	/	2.7%	6.2%
O=S(=O)(Nc1ccccc1Br)c1cccc2cccnc12	/	-1.2%	/	/	/
Cc1ccccc1CCNC(=O)c1ccc(Cl)c(S(=O)(=O)N2CC(C)OC(C)C2)c1 (centres undefined)	?	2.3%	-8.1%	5.17µM*	-5.0%
C=Cc1nc(Nc2cc(F)cc(F)c2)nc(NC2CCCC2)n1	/	/	/	10.4%	-2.9%
CCOC(=O)c1c(C)oc2nc(C)nc(N(C)Cc3ccccc3)c12	/	8.2%	/	13µM*	7.3%
O=C(Nc1nc2ccccc2[nH]1)c1ccc(Cl)cc1	2.7%	0.6%	-10.7%	?	-15.6%
N#CC(c1ccccc1)c1ccc2c(C(F)(F)F)cc(C(F)(F)F)nc2n1 (centres undefined)	?	?	-16.5%	25.9µM*	?
Cc1ccc(C)n1-c1ccc(-c2ccnc(N)n2)cc1	?	10.0%	14.6µM*	-6.0%	-10.7%
CSc1ncc(S(=O)(=O)c2ccccc2)c(=O)[nH]1	3.3%	-0.4%	-7.1%	0.6%	8.3%
O=C(CCN1C(=O)/C(=C/c2ccccc2Cl)SC1=S)NNC(=O)c1cccnc1	2.6%	8.6%	-3.6%	4.5%	-4.4%
CCN(Cc1ccccc1)S(=O)(=O)c1ccc(C(=O)N(CCCN(C)C)c2nc3cc4c(cc3s2)OCO4)cc1	-0.1%	-3.5%	11.4%	-15.3%	-16.9%
Cc1cc2oc(=O)cc(Cn3ncc(Cl)c(Cl)c3=O)c2cc1Cl	1.1%	3.98µM*	6.0%	?	?
CC(=O)NC(c1ccc2ccccc2c1)c1ccc2cccnc2c1O (centres undefined)	-2.6%	0.1%	1.1%	14.6µM*	-20.4%
COc1ccc(OCC(=O)N2CCN(C(=O)c3ccc(F)cc3)CC2)cc1	-0.3%	-1.7%	5.5%	-17.7%	1.4%
CC(C)N1C(=O)S/C(=C/c2ccc(Sc3nc4ccccc4[nH]3)o2)C1=O	?	9.4%	?	14.6µM*	?
COc1cc(C2CC(=O)N(Cc3ccc(F)cc3)c3ccccc3S2)cc(OC)c1OC (centres undefined)	/	-2.5%	/	16.4µM*	-20.4%
COc1cccc(-c2nc(SCC(=O)NC3CCCC3)c(-c3ccc(F)cc3)[nH]2)c1	/	-0.3%	/	18.4µM*	?
Cc1cc(C)cc(-n2ncc3c2CCCC3NC(=O)C2(C(N)=O)CC2)c1 (centres undefined)	4.0%	2.8%	1.7%	?	-1.4%
COc1ccccc1CNC(=O)c1c(N)n(CCCN2CCOCC2)c2nc3ccccc3nc12	?	-0.4%	?	18.4µM*	?
COc1cc(/C=C(\C#N)c2nc3ccccc3[nH]2)cc(Cl)c1OCc1ccccc1Cl	/	-0.8%	/	?	-2.2%
CN(CC(=O)NCc1ccccc1)S(=O)(=O)c1ccc2[nH]c3c(c2c1)CCCC3	/	5.3%	/	-18.8%	-3.6%
Cc1ccc(NC(=O)c2ccc(CNS(=O)(=O)c3ccc4c(c3)C(C)(C)C(=O)N4C)cc2)cc1	/	5.3%	/	0.0%	3.2%
CCOc1cc(C(=S)N2CCOCC2)ccc1OS(=O)(=O)c1ccc(OC)cc1	-0.2%	-0.1%	-7.9%	?	-2.2%
SMILES	Rango-impB inh	Nrf2 activator	Rango release inh	Nrf2 inh	A549 viability
COc1ccc(NC(=O)c2ccc3c(=O)n4c(nc3c2)CCCCC4)cc1	0.7%	2.1%	1.5%	-3.1%	-10.0%
COc1cc(OC)cc(C(=O)N[C@H](C(=O)Nc2nc(-c3ccc(OC)c(OC)c3)cs2)C(C)C)c1	-3.3%	4.0%	-5.5%	7.31µM*	-2.7%
Cn1cc(-c2csc(C(O)c3ccc(F)c(F)c3)n2)cn1 (centres undefined)	/	0.0%	/	/	/
O=C(Nc1ccc2[nH]c3c(c2c1)CCCC3)c1ccco1	?	12.6µM*	23.8%	?	-7.4%
COC(=O)C(CCSC)NC(=O)C1CCN(c2ncnc3c2nc2n3CCCCC2)CC1 (centres undefined)	/	-0.5%	/	8.8%	17.8%
CC(C)(C)OC(=O)Cc1nnc(-c2nc3ccccc3[nH]2)o1	/	/	/	?	-6.3%
CCOC(=O)c1c(-c2ccc(OC)cc2)csc1NC(=O)COc1ccc2c(C)cc(=O)oc2c1	-0.2%	-0.3%	19.8%	13.3%	-0.3%
COc1cc(Nc2ncc3c(n2)CCN(Cc2cc(Br)cs2)C3)cc(OC)c1	/	6.0%	/	/	-5.4%
CCC(=O)Nc1ccc(OCc2cc(C3Nc4ccccc4C(=O)N3Cc3ccccc3)ccc2OC)cc1 (centres undefined)	/	/	/	?	-9.8%
CCCn1c(=O)n(-c2ccccc2)c(=O)c2sc3ccccc3c21	/	-0.3%	/	4.7%	1.0%
CCc1cccc(NC(=O)c2ccc(CNS(=O)(=O)c3ccc4c(c3)C(C)(C)C(=O)N4C)cc2)c1	/	-0.9%	/	16.4µM*	-20.9%
COc1ccc(Cn2c(C(=O)O)c(CNCc3ccccc3F)c3ccc(OC)cc32)cc1	/	10.0%	/	-24.7%	?
O=C(NNc1c2ccccc2nc2ccccc12)c1ccc(Cl)cc1	?	-0.8%	-22.2%	?	-17.8%
CN(c1ccccc1)S(=O)(=O)c1cccc(NC(=O)C2=NN(c3ccccc3)C(=O)CC2)c1	4.7%	4.0%	-3.1%	20.6µM*	-15.2%
CCOc1cc(-c2nc(-c3ccc(-c4ccc(C)cc4)nc3OC)no2)cc(OCC)c1OCC	/	0.1%	/	10.6%	-4.4%
O=S(=O)(Nc1ccc(-c2ccc3nncn3n2)cc1)c1cccc(F)c1	5.3%	0.8%	-9.5%	?	-1.7%
O=C(Oc1ccc2c3c(c(=O)oc2c1)CCCC3)c1cccs1	-6.7%	-0.4%	?	12.1%	0.2%
Cc1nc(-c2ccccc2)sc1-c1nc(-c2cccnc2)ncc1S(=O)(=O)c1ccccc1	-3.5%	-0.5%	0.7%	23.1µM*	?
COc1ccc(CCNC(=O)CC2SC(N)=NC2=O)cc1OC (centres undefined)	-2.6%	-0.1%	0.6%	-0.4%	0.7%
N#CCCN(Cc1ccccc1)C(=O)c1nccnc1C(=O)O	2.4%	0.6%	-4.8%	5.9%	-2.4%
COc1ccc(OC)c(CNS(=O)(=O)c2ccc3[nH]c4c(c3c2)CCCCC4)c1	/	-1.0%	/	16.4µM*	-10.7%
O=C(NCCC1=CCCCC1)c1coc(=O)c(Br)c1	-3.9%	12.6µM*	-22.8%	?	-27.6%
Nc1nc(Nc2ccccc2)nc(NCc2ccccc2)c1[N+](=O)[O-]	1.0%	6.0%	-10.6%	23.1µM*	?
CCOC(=O)c1ccc(NC(=O)C2CCN(C(=O)c3ccc(OC)c(OC)c3)CC2)cc1	3.7%	6.7%	-6.4%	23.1µM*	-11.7%
COCCCNC(=O)Cn1c(=O)n(-c2ccc(C)cc2)c(=O)c2c1c1cc(C)ccc1n2C	/	0.0%	/	11.0%	4.2%
O=C1CCc2cc(S(=O)(=O)Nc3ccncc3)ccc2N1	/	/	/	11.3%	0.3%
COc1cc(-c2nc3ccccc3s2)ccc1O	?	6.31µM*	?	18.4µM*	-8.2%
CCOC(=O)N1CCN(C(=O)c2ccc(CSc3ccc(Cl)cc3)cc2)CC1	4.1%	5.2%	-17.7%	18.4µM*	-24.1%
Cc1cccc(N2CCN(C(=O)c3cc(S(=O)(=O)N4CCCC4)cn3C)CC2)c1C	5.9%	-2.4%	-1.7%	18.4µM*	-6.7%
